# Source: PubChem BioAssay AID2717 (Broad Institute, 2010)
# About 3,200 (1.1%) of roughly 300,000 compounds were called active. This excerpt belongs to a sample that is enriched for actives. Values without a mark were called inactive. Rule as the data show it: active = inhibition above about 75%; inconclusive = no clear call, values can overlap the other calls; inactive = below that; tested in HMLE shEcad cells.
# Test: cancer stem cell viability inhibitors, primary screen, luminescence (AID 2717)
# Conditions: cancer stem cell-like cells viability, at 7.5 µM, stronger effect = higher value
row,SMILES,inhibition
1,CCC(CO)Oc1cc(NC(=O)c2cccc3ccccc23)c2ncn(C(C)C)c2c1 (stereo not drawn),4.9%
2,CCOC(=O)c1cnc(-n2nc(C)cc2C)nc1Nc1cccc(C(C)=O)c1,-9.8%
3,CC(C)(c1ccccc1)c1ccc(OCCN)cc1,37%
4,CC1(C)Cc2ccccc2/C(=C/C(=O)c2ccccc2)N1,78.5% (active)
5,Cc1csc(=O)n1CC(=O)Nc1ccc(S(C)(=O)=O)cc1,-16.8%
6,CCc1c(C)sc(NC(=O)c2ccc(Br)o2)c1C(=O)OC,28.8%
7,COc1ccc(Nc2ncnc3sc(-c4ccccc4)cc23)c(OC)c1,38.3%
8,COc1ccc2sc(-c3ccc(N(C)C)cc3)c(C#CCO)c2c1,113% (active)
9,CCOC(=O)CSC1=C(C#N)C(c2ccco2)C(C(=O)OCc2ccccc2)=C(C)N1 (stereo not drawn),-3.25%
10,O=C(COC(=O)C1CCCO1)Nc1nc(-c2ccc(F)cc2)cs1 (stereo not drawn),-5.39%
11,C[C@H](CO)N1C[C@H](C)[C@@H](CN(C)S(=O)(=O)c2ccc(F)cc2)Oc2ccc(NC(=O)CCC(F)(F)F)cc2C1=O,4.59%
12,Cc1ccc2[nH]c(=O)c(CC(=O)O)c(-c3ccccc3)c2c1,-9.95%
13,COc1ccc2[nH]cc(/C=C(/C#N)S(=O)(=O)c3ccccc3)c2c1,12.3%
14,COC(=O)c1ccccc1Sc1c(/C=N/OCc2ccc(Cl)cc2)c(C(F)(F)F)nn1C,17.8%
15,Oc1ccccc1CN1CCN(C(c2ccccc2)c2ccccc2)CC1,28.7%
16,COc1ccc2c(c1)CCNC2Cc1ccc(OC)c(O)c1 (stereo not drawn),10.2%
17,C=CC[C@@H](CC(=O)N[C@H](CO)Cc1ccccc1)C(=O)N[C@H](C)COC(=O)[C@@H](CC=C)Cc1ccc(F)cc1,-14.7%
18,COc1ccc(-n2nnnc2-c2nc3ccccc3s2)cc1,10.3%
19,CCC(C)(C)c1ccc(Oc2ccc(NC(=O)COC(=O)C3=COCCO3)cc2)cc1,103% (active)
20,CCOC(=O)/C(C#N)=C/c1cn(CCC(=O)O)nc1-c1ccc(Br)cc1,-7.96%

row,SMILES,inhibition
1,O=C1C=C(c2ccc(Cl)cc2)C(=O)N1Nc1ccccc1,107% (active)
2,COc1ccc(N(CCC(=O)NCCc2ccccc2)S(=O)(=O)c2ccc(C)cc2C)cc1,0.378%
3,CC(C)COc1ccc(C(=O)NNC(=O)CCC(=O)c2cccs2)cc1,-16.7%
4,CCCc1cc(=O)[nH]c(SCC(=O)c2c(N)n(CC(C)C)c(=O)n(C)c2=O)n1,83.8% (active)
5,O=C(Nc1ccccc1Cl)Nn1cnnc1,-3.82%
6,COc1ccc(C#Cc2c(-c3ccc(OC)cc3)oc3ccc(-c4ccc5c(c4)OCO5)cc23)cc1,-6.59%
7,CC(C)(C)OC(=O)C[C@@H]1C/C=C\C[C@@H](CC(=O)NCCO)C(=O)N[C@H](Cc2c[nH]c3ccccc23)COC1=O,-11.3%
8,COC(=O)Cc1ccc(Oc2ncc(C(F)(F)F)cc2Cl)cc1,-10.7%
9,CCCCN(CCCC)CCC(O)c1cc2c(Cl)cc(Cl)cc2c2cc(C(F)(F)F)ccc12 (stereo not drawn),95.2% (active)
10,CCn1c(=N)n(CC(=O)c2cccc(OC)c2)c2ccccc21,-13.1%
11,CCOC(=O)C1CCN(C(=O)CN2C(=O)NC(C)(c3ccc4cc(OC)ccc4c3)C2=O)CC1 (stereo not drawn),-9.85%
12,O=[N+]([O-])c1c(NCCO)cc(Sc2nc3ccccc3s2)c2nonc12,78.7% (active)
13,CC(=O)[C@@]12O[C@@H]1C[C@H]1[C@@H]3CC[C@H]4C[C@@H](O)CC[C@]4(C)[C@H]3CC[C@@]12C,-0.101%
14,Oc1ccc(Br)cc1/C=N/Nc1ccccn1,101% (active)
15,O=S(=O)(c1ccccc1)c1nc(-c2ccccc2)oc1NCCCN1CCOCC1,-5.33%
16,O=C(/C=C/c1ccc2c(c1)OCCO2)c1ccc(O)cc1,19.1%
17,Cc1cc(-c2n[nH]c(=S)n2/N=C/C(Br)=C/c2ccccc2)n[nH]1,82.9% (active)
18,O=C(Cn1cnc2c(OCc3ccccc3)ncnc21)NCCCn1ccnc1,-10.9%
19,CCCNC(=O)c1c(N)n(-c2ccc(S(N)(=O)=O)cc2)c2nc3ccccc3nc12,0.593%
20,CCCC(=O)Nc1ccc(C(=O)N/N=C/c2ccc[nH]2)cc1,110% (active)

row,SMILES,inhibition
1,CCOC(=O)[C@@H]1[C@H]2COc3ccc(Br)cc3[C@H]2N2C(=O)N(c3ccc(C)cc3)C(=O)[C@@]12C,-5.83%
2,COc1ccc(Br)cc1C(=O)Nc1cccc(C)c1C,-31%
3,O=C(COC(=O)c1cccs1)Nc1ccccc1Cl,-12.7%
4,Cc1ccc(S(=O)(=O)N2CCN(C(=O)CN3C(=O)NC(C)(c4ccc(Cl)cc4)C3=O)CC2)c(C)c1 (stereo not drawn),3.13%
5,CCN(CC)C(=O)c1nc[nH]c1C(=O)N(C)Cc1ccccc1,-14.8%
6,COc1cc(/C=C/C(=O)OCC(=O)NC2CC2)cc(OC)c1OC,1.1%
7,CC1=NN(c2ccccc2)C(=O)C1C(=O)c1ccc([N+](=O)[O-])cc1 (stereo not drawn),-1.87%
8,CC(=O)Nc1ccc(NC(=O)COc2ncnc3ccccc23)cc1,-6.11%
9,O=c1c2ccccc2nc2n1C1(CCCCC1)Cc1ccccc1-2,76.3% (active)
10,COc1ccccc1-c1sc2ccccc2c1C#CC1(O)CCCCC1,105% (active)
11,O=C(/C(=C/c1cccc(Cl)c1)c1nc2ccccc2[nH]1)c1ccccc1,79.9% (active)
12,COc1ccc(C(=O)Nc2cc(S(=O)(=O)N3CCCC3)ccc2Cl)cc1,7.7%
13,Cc1cc(C)c(NC(=O)C[N+](C)(C)CC(O)COc2cccc3ccccc23)c(C)c1 (stereo not drawn),-3.82%
14,Cc1ccc(NS(=O)(=O)c2ccc(C(C)C)cc2)cc1S(=O)(=O)N1CCOCC1,-16.7%
15,Cc1c(O)c(C)c2c(c1O)C(=O)C[C@@H](c1ccccc1)O2,1.32%
16,CCCCCCC(=O)Nc1nc(C)c(-c2csc(Nc3cc(Cl)ccc3OC)n2)s1,5.64%
17,O=C(Nc1cc(-c2ccccc2)nn1-c1ccccc1F)c1ccc([N+](=O)[O-])cc1,1.45%
18,Cc1cccc(N=C2NC(=O)/C(=C/c3cn(C)c4ccccc34)S2)c1,47.4%
